Bioassay records: PubChem BioAssay, National Center for Advancing Translational Sciences (NCATS)
ClpP mod: qHTS Assay for Activators of ClpP; ATP-dependent Clp protease proteolytic subunit (Bacillus subtilis (strain 168)), P80244; purified B. subtilis ClpP, FRET peptide cleavage, 20 min; Potency, µM (top dose mostly 57.5 µM); actives 1.9% (n = 340,000); AID 651965, 2013; active = well fitted falling curve with a large enough effect; inconclusive = small, poorly fitted or top-dose-only effect; inactive = no such curve, though single readings can be large or run the other way; note: the source files actives as falling curves though it sought activators and does not explain the sign; nearly all actives have a fitted effect of over 65% in size
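FRET quenching reversal measured ClpP activation: 10 microg/mL B. subtilis ClpP at pH 8 with the FRET-FV decapeptide, read at 430 nm after 320 nm excitation. The 20-min minus 0-min signal was scaled between DMSO/no-enzyme wells and ADEP (5.8 microM final).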
GALK inhibitor: galactokinase (human) inhibition; actives 0.007% (n = 270,000); Purified GALK, Kinase-Glo residual ATP luminescence; Potency, µM (top dose mostly 57.5 µM), usual class: inhibitors; P51570
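GALK at 5 nM final was combined with compound, 35 uM ATP and 100 uM galactose in HEPES pH8.0 with MgCl2 and DTT. The reaction ran one hour at room temperature before luminescent ATP detection.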
USP2a inh: USP2a (human) protease inhibition. USP2 core, Ub-CHOP2 coupled fluorogenic reporter, 485/531. Potency, µM (highest dose often 38.3 µM), hits mostly inhibitors. O75604. actives 0.01% (n = 330,000)
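USP2 core (10nM final) preincubated 30min RT with compound in 20mM Tris-HCl pH 8.0, 2mM CaCl2, 2mM beta-mercaptoethanol, 0.05% CHAPS; 25nM Ub-CHOP2 plus 25nM reporter substrate added, fluorescence (Ex485/Em531) read after 60min.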
Eya2 phos inh: inhibitors of human Eya2 phosphatase activity; O00167; recombinant Eya2, OMFP fluorescence dephosphorylation (OMFP is methylfluorescein phosphate); Potency, µM (series often up to 76.9 µM), actives largely listed as inhibitors; actives 0.006% (n = 330,000); AID 488837
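Eya2 protein (added as 0.2 uM solution) was preincubated with compound for 10 min at ambient temperature in 50 mM HEPES pH 7.5, 50 mM NaCl, 5 uM MgCl2, 0.05% BSA, 1 mM DTT. OMFP (added at 50 uM) then reacted 10 min; fluorescence read at 485/525 nm.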
Hits are given with their value; - = inactive; ? = inconclusive; . = no result given. The full list was thinned out, with hits kept by preference. Unless noted, calls come from the whole dose curve; as a rule, active = well fitted inhibition curve with a large enough effect; inconclusive = small, poorly fitted or top-dose-only effect, or effect the other way; inactive = flat fitted curve, though single readings scatter.

SMILES	ClpP mod	GALK inhibitor	USP2a inh	Eya2 phos inh
COc1ccc(OC(C)C(=O)N2CCc3ccccc3C2)cc1 (stereo not given)	-	-	-	-
COc1ccc2c(C)cc(N3CCN(c4ccc(F)cc4)CC3)nc2c1	28.2µM	-	-	-
COc1cccc(C(=O)NC2CC(C)(C)Cc3c2cnn3-c2cccc(F)c2)c1OC (stereo not given)	14µM	-	-	-
CC(=O)Oc1c(/C=C(\C#N)C(N)=O)[nH]c2ccccc12	25µM	.	?	?
CCOC(=O)CS(=O)(=O)c1nc(-c2ccc(F)cc2)cc(C(F)(F)F)n1	22µM	-	-	-
O=C(O)c1ccccc1-c1ccccc1C(=O)NCc1ccccc1F	8.9µM	-	-	-
Cc1ccc(C(=O)NCCNc2nc3cc(C)c(C)cc3cc2C)cc1	.	-	-	-
N#Cc1c(-c2ccccc2Cl)cc(C2CC2)nc1N	?	-	-	-
CCN(CC(=O)Nc1ccccc1C(F)(F)F)C(=O)c1oc2c(Cl)cccc2c1C	35.5µM	.	-	-
CCOc1ccc2oc(C(=O)NCc3nc4ccccc4[nH]3)c(C)c2c1	35µM	-	-	-
CC1(C)CC(=O)c2c(nc3ccccc3c2N)C1	32µM	-	-	-
Cc1cc(NC(=O)CSc2nnc(-c3cccnc3)n2Cc2ccccc2)no1	3.2µM	-	-	-
CCCNC(=O)c1c(N)n(-c2cccc(OC)c2)c2nc3ccccc3nc12	20µM	-	-	?
CN(C)c1ccc(/C=N/n2ncc3ccccc32)cc1	?	-	-	-
CCOC(=O)c1sc(-c2ccc(F)cc2)cc1NC(=O)Nc1ccccc1OC	18µM	-	-	-
CCc1ccc(C(=O)CN2CCSC2=N)cc1	-	-	-	-
CCOC(=O)c1cc(-c2ccc(OC(F)F)cc2)nc2nc(SC)[nH]c(=O)c12	.	-	-	-
COc1ccc(NC2=CC(c3ccc(OC)cc3)N(c3ccc(OC)cc3)C2=O)cc1 (stereo not given)	-	-	-	-
CCN1C(=O)c2cccc3c(S(=O)(=O)N(C(=O)c4ccncc4)c4ccc(OC)cc4)ccc1c23	?	-	-	-
O=C(Nc1ccccc1N1CCCC1)c1cccc(-c2cc3ccccc3oc2=O)c1	?	-	-	-
COc1ccc(S(=O)(=O)N2CCC(C(=O)N3CCN(C)CC3)CC2)cc1OC	.	-	-	-
CCCCCCCCCCCCCCCC[N+](C)(C)CCN(Cc1ccc(OC)cc1)c1ncccn1	-	.	10µM	?
CCc1ccc(C(=O)NNC(=O)OC)cc1	14µM	-	-	-
COc1ccc(CCn2c(N)c(C(=O)NCc3ccco3)c3nc4ccccc4nc32)cc1	31.6µM	.	-	-
N#CC(C(=O)Nc1ccc(Cl)cc1)=C1Nc2ccccc2N1	-	-	-	-
SMILES	ClpP mod	GALK inhibitor	USP2a inh	Eya2 phos inh
CSc1nc(SCC(=O)NC(c2ccccc2)c2ccccc2)c2c3c(sc2n1)CN(C)CC3	28µM	-	-	-
CCOC(=O)c1cc2sccc2n1CC(=O)N1CCCc2ccccc21	-	-	-	-
COc1ccc(NC(=O)c2oc3ccccc3c2NC(=O)c2ccco2)cc1	-	-	-	-
COc1ccc2c(c1)CCc1cn3nc(C)cc3nc1-2	.	-	-	-
COc1cc(C)c(Cl)c(C)c1S(=O)(=O)NCc1ccc2c(c1)OCO2	-	-	-	-
Cc1ccccc1CN1c2ccccc2-c2nc(SCC(=O)NCc3ccccc3)ncc2S1(=O)=O	32µM	.	.	.
COc1cc(NC(=O)c2ccc(NC(=O)N3CCSc4ncccc43)cc2)cc(OC)c1	32µM	.	.	.
Cc1ccc2c(c1)N(C(=O)CCC(=O)NCCCN(C)Cc1ccccc1)CCO2	-	.	-	-
CCc1cc2c(-c3ccccc3)cc(=O)oc2cc1OC(C)C(=O)O (stereo not given)	-	-	-	-
Cc1cc(C)cc(N(C(=O)c2csnn2)C(C(=O)NC(C)(C)C)c2cccs2)c1 (stereo not given)	-	-	-	-
Cn1c(=O)c2[nH]c(CN3CCN(Cc4ccccc4)CC3)nc2n(C)c1=O	-	-	-	-
O=C(Nc1nc(-c2ccccc2)cs1)c1cccnc1	-	-	-	-
CC(C)Cc1cc(-c2ccco2)c(C#N)c(N)n1	3.2µM	-	-	-
CN1C=CC2=C(C#N)C(N)C(C#N)(C#N)C(c3ccccc3)C2C1 (stereo not given)	28µM	-	-	-
Cc1ccc(-n2nc(CO)c(C(=O)NCCCc3ccccc3)n2)cc1	22µM	.	.	.
Cc1ccccc1OCCSc1nc2ccc(NC(=O)c3cccs3)cc2s1	14µM	.	.	.
c1csc(-c2nc(NCCCN3CCOCC3)c3ccccc3n2)c1	35µM	-	-	-
COc1ccc(CCn2c(N)c(C(=O)NCc3ccco3)c3nc4ccccc4nc32)cc1OC	28.2µM	-	-	-
N#Cc1c(-c2ccccc2)cc(-c2ccc(O)cc2)nc1N	-	-	-	-
Cc1ccc2c(CC(=O)NCC3COc4ccccc4O3)coc2c1 (stereo not given)	?	-	-	-
O=C(Cc1ccccc1)NNC(=O)Nc1ccc(Cl)c(Cl)c1	.	-	-	-
O=C1NC(=O)c2cc(NC(=O)C3CCCO3)ccc21 (stereo not given)	28µM	-	-	-
COc1ccnc(NCc2cccc(C(F)(F)F)c2)c1C#N	?	-	-	-
CC(C)(C)c1ccc(C(=O)N/N=C2\C3CN4CCN(C3)CC2(c2ccccc2)C4)cc1	22µM	-	-	-
N#Cc1sc2nc(N3CCCCC3)c3c(c2c1N)CCCC3	28µM	-	-	-
SMILES	ClpP mod	GALK inhibitor	USP2a inh	Eya2 phos inh
COc1ccc(C2C(C(=O)Nc3ccccc3)=C(C)Nc3nc(-c4ccccc4)nn32)c(OC)c1 (stereo not given)	-	.	.	.
COC(=O)c1ccc(CSc2nnc(-c3ccccc3)n2C)o1	-	-	-	-
CCN1CCN(CC(=O)Nc2ccc3c(c2)OCCO3)C(=O)C1=O	-	-	-	-
CCOc1nc(-c2ccc(Cl)cc2Cl)ccc1C#N	-	-	-	-
O=C(Cc1cccs1)Nc1cccc(-c2nnc(-c3ccco3)o2)c1	.	-	-	-
O=C(O)CCC(NC(=O)c1cncc(O)c1)C(=O)O (stereo not given)	25.1µM	-	-	-
CSc1ccc(-c2nc3ccc(C)cn3c2Nc2ccccc2C)cc1	3.5µM	.	.	.
O=C(Nc1cccc(-c2nc3ccccc3[nH]2)c1)c1cccc(NC(=O)c2ccco2)c1	?	-	-	-
CC(C)CCNC(=O)C1CCN(S(=O)(=O)c2ccc(-n3cnnn3)cc2)CC1	32µM	-	-	-
CCOc1ccc(NC(=O)c2c(NC(=O)CN3CCCC3)sc3c2CCC3)cc1	-	-	-	-
COCCCNC(=O)CN1C(=O)c2c(c3ccccc3n2C)C1c1ccc(OC)cc1 (stereo not given)	32µM	.	.	.
